Test results from PubChem BioAssay (NCI).
The panel holds about 83,000 compounds, 20% with a hit somewhere; the sample as a whole holds those more often.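 The test compound was applied at a single concentration to cells in 96-well plates for 48 hours, and percent growth was recorded.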 Active and inactive are the calls of the source. The calls were made as follows: active = growth percent below 10; inactive = the rest.

tested on: HL-60(TB) leukemia; assay: NCI-60 one-dose screen, 48 h (100 = growth as untreated, 0 = no growth, -100 = all killed); settings: 10 µM unless noted

Structure (SMILES) | growth
C#CCOc1c(OC)cc(C(=O)/C(C)=C/c2cccc(N=[N+]=[N-])c2)cc1OC | 1.17% (active)
CC(C)OC(=O)NNC(=O)c1ccncc1 | 85.2% (inactive)
O=C(CSc1nc2ccc([N+](=O)[O-])cc2[nH]1)Nc1cccc(Cl)c1 | 16.9% (inactive)
O=C(COc1ccc(/C=C2\Oc3ccccc3C2=O)cc1)c1ccc(Cl)cc1 | 94.5% (inactive)
COc1ccc(C2=NN(C(=O)c3cc(OC)c(OC)c(OC)c3)C(c3ccc(C#N)cc3)C2)cc1OC (stereo not given) | 4.24% (active)
CCSc1ncnc2c1ncn2C1OC(CO)C(O)C1O (stereo not given) | 20.2% (inactive)
O=Cc1ncc(-c2ccc(C(F)(F)F)cc2)c(NC2CCCCCC2)n1 | -50.6% [100 µM] (active)
CCCOC(=O)Nc1nc2ccc(SCC)cc2s1 | 76.4% (inactive)
O=C1Nc2ccccc2C12CC(c1ccc(Cl)cc1)=NN2 (stereo not given) | 99.1% (inactive)
O=C(Nc1cccnc1Nc1ccc(Cl)cc1)c1cn(Cc2ccc(F)cc2)nn1 | 109% (inactive)
CC1=NN(C(=O)c2nn(-c3ccc(Cl)cc3)cc2O)C(=O)C1 | 5.71% (active)
COc1cc2c(cc1O)CC[C@@H]1[C@@H]2CC[C@]2(C)[C@@H](OCCN(C)C)CC[C@@H]12 | 87.6% (inactive)
O=C(CC1(O)C(=O)Nc2c(Cl)ccc(Cl)c21)c1ccc(Cl)cc1Cl (stereo not given) | 80.8% (inactive)
Cc1occc1-c1n[nH]c(=S)n1N1C(=O)CSC1=S | 99.2% (inactive)
CC(C)c1nc2ccccc2n1CC(=O)N/N=C/c1cccc(O)c1 | 86.5% (inactive)
CCCCCC(=C/c1ccccc1)/C=N/N=C(N)N | -30.2% (active)
O=C1OC(c2ccc(-c3ccccc3)cc2)=C/C1=C/c1c(Cl)cccc1Cl | 77.8% (inactive)
CCN1C(=O)N(CC)C2C1N=C(SCc1ccc(Cl)cc1)N2/N=C/C=C/c1ccccc1OC (stereo not given) | 37.9% (inactive)
CC[C@]1(O)CC2CN(CCc3c([nH]c4ccccc34)[C@@](C(=O)OC)(c3cc4c(cc3OC)N(C)[C@H]3[C@@](O)(C(=O)OC)[C@H](OC(C)=O)[C@]5(CC)C=CCN6CC[C@]43[C@@H]65)C2)C1 (stereo not given in full) | 2.87% (active)
C[C@@H]1O[C@@H](O[C@@H]2C[C@H](c3ccc4c(c3O)C(=O)C3=C(C4=O)[C@@]4(O)C(=O)C[C@](C)(O)C[C@@]4(O)C=C3)O[C@H](C)[C@H]2O)CC[C@@H]1O[C@H]1C[C@@H](O)[C@H](O)[C@@H](C)O1 | 99.4% (inactive)

Structure (SMILES) | growth
O=c1c2ccccc2n2cnc3ccc(Cl)c1c32 | 82.6% (inactive)
O=C(Nc1cccc(-c2ccc(Cl)c(C(F)(F)F)c2)c1)C1CCN(Cc2cccc3cccnc23)CC1 | -53.9% (active)
CN1CCC2(CC1)N=C(SCC(=O)Nc1cnc3ccccc3c1)C(c1ccc(Br)cc1)=N2 | -40.7% (active)
C=CCn1ccc(=O)nc1SC | 96.4% (inactive)
Nc1cccc(-c2nc3sccn3c2-c2ccnc(NCCCNS(=O)(=O)c3cccc4ccccc34)n2)c1 | 7% (active)
O=C(CCCCCCN1CC(=O)N2[C@@H](c3ccccc3Cl)c3[nH]c4ccccc4c3C[C@H]2C1=O)NO | 55% (inactive)
O=C1c2c[n+](Cc3ccccc3)ccc2-c2nc3ccccc3c3ccnc1c23 | -29.6% (active)
COc1cc(C2=NN(C=O)C(c3cccc(Nc4ccnc5cc(Cl)ccc45)c3)C2)cc(OC)c1OC (stereo not given) | 75.4% (inactive)
Cc1oc2ccc(O)c(CN3CCCCCC3)c2c1C(=O)Nc1ccc(C(F)(F)F)cc1 | 83% (inactive)
CCn1c(Sc2nnc(NC(C)=O)s2)nc2c1c(=O)n(C)c(=O)n2C | 124% (inactive)
CCOC(=O)C#Cc1c(C(=O)OCC)nnn1[C@@H]1O[C@H](COC(C)=O)[C@@H](OC(C)=O)[C@H]1OC(C)=O | 74% (inactive)
O=C1/C(=C/c2ccc(F)cc2)C=C(c2ccccc2)N1CCc1ccccc1 | 81% (inactive)
O=C(/C=C/c1ccc(Cl)cc1)c1cccc(OCCCOc2cccc(C(=O)/C=C/c3ccc(Cl)cc3)c2)c1 | 96.2% (inactive)
Cc1sc2nc(CSc3nnc(-c4ccco4)o3)[nH]c(=O)c2c1C | 68.6% (inactive)
Cn1cc(-c2nonc2-c2c[nH]c3ccc(F)cc23)c2cc(Br)ccc21 | 56.5% (inactive)
CN(C)C1CN(C(=O)c2cc(-c3ccc4ncnc(N5CCc6cc(F)c(Cl)cc65)c4c3)cnc2N)C1 | -1.16% (active)
CCN1CCC2(CC1)NC(=O)c1c(c3ccc(Cl)c(Cl)c3n1C)C2C#N (stereo not given) | 30.2% (inactive)
CCOC(=O)c1c(C(=O)c2cn(C)c3ccc(Br)cc23)c(-c2cn(C)c3ccc(Br)cc23)n(NC(=O)OC(C)(C)C)c1C | 100% [100 µM] (inactive)
CCCCN(CCCC)CCCn1c(-c2ccccc2)ccc1-c1ccccc1 | 61.6% (inactive)
O=C(Nc1cccc(-n2cc(-c3ccncc3)c(-c3cc(O)cc(Cl)c3)n2)c1)Nc1ccc(Cl)c(Cl)c1 | -23.4% (active)
